# Reference: PubChem BioAssay (NCATS)
# Assay: qHTS profiling of the MIPE4 collection as inhibitors of Plasmodium falciparum (HB3) proliferation (AID 743347);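 note: plate controls were DMSO vehicle wells for no effect and artemisinin wells for full effect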
# Conditions: P. falciparum HB3 in erythrocytes, SYBR Green DNA, 72 h; at 28.5 µM (top of the series)
# Method in brief: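 Parasite DNA was quantified by SYBR Green I fluorescence (ex 485, em 535 nm) after overnight lysis in saponin/Triton buffer at room temperature. Cultures at 0.3% parasitemia and 2.5% hematocrit were first exposed to compound for 72 h at 37 C; signals were normalised to artemisinin (0.29 uM) and vehicle wells.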
row,SMILES,"growth, % of control"
1,CC(=O)Nc1ccc(OC[C@](C)(O)C(=O)Nc2ccc([N+](=O)[O-])c(C(F)(F)F)c2)cc1,91.2%
2,COc1ccc2c(c1)[C@]13CCCCC1C(C2)N(C)CC3 (some centres undefined),323%
3,CCCCN1CCC(CNC(=O)c2c3n(c4ccccc24)CCCO3)CC1,32.4%
4,Cc1c(C(=O)Nc2cccc(C(F)(F)F)c2)cc(-c2ccccc2)n1CCCN1CCOCC1,10.9%
5,CCOC(=O)c1c(C(C#N)=CN)c2ccc(Cl)c(Cl)c2n1C,89.6%
6,C=CCON=C(C[C@H]1O[C@@H]2O[C@]3(C)CC[C@@H]4[C@H](C)CC[C@@H]([C@H]1C)[C@@]24OO3)[C@H]1O[C@@H]2O[C@]3(C)CC[C@H]4[C@H](C)CC[C@@H]([C@@H]1C)[C@@]24OO3,64.2%
7,c1cc2c(cc1[C@H]1OC[C@H]3[C@H]1CO[C@H]3c1ccc3c(c1)OCO3)OCO2,107%
8,Nc1nc(-c2nn(Cc3ccccc3F)c3ncccc23)nc(N)c1N1CCOCC1,51.5%
9,CCCC[N+]1(C)[C@H]2CC(OC(=O)[C@H](CO)c3ccccc3)C[C@H]1[C@H]1O[C@H]12 (some centres undefined),52.3%
10,O=C(Oc1ccc([N+](=O)[O-])cc1)N1CCN(Cc2cccc(Oc3ccccc3)c2)CC1,96.4%
11,CC(C)N(CCNC(=O)CN1CCCC1=O)C(C)C,108%
12,C[C@]12CC[C@H]3[C@@H](CCC4=CC(=O)CC[C@@]43C)[C@H]1CC[C@H]2O,86.3%
13,CC(C)[C@H]1C(=O)N[C@H](CO)Cc2c[nH]c3cccc(c23)N1C,88.8%
14,O=C(O)CNC(=O)c1c(O)c2ccccc2n(Cc2ccccc2)c1=O,105%
